Measured values from PubChem BioAssay (Tox21).
Several values for one entry are separate records, joined by “and”; a condition that tells them apart may be missing. Equal values may be shown once. Records with an inconclusive call do not appear. Some compounds were tested as several samples or in several runs, with calls that do not always agree. Activity calls are given as the source filed them. Unless noted, calls follow the shape of the dose curve; as a rule, active = well fitted curve in the direction sought with a large enough effect in the repeat runs; inconclusive = weak or mixed curves; inactive = no such curve, though single readings can be large; an effect the other way counts as inactive or inconclusive.

How the values were obtained:
[1] = qHTS RealTime-Glo MT Cell Viability Assay in HEK293 cells - 0 hour (AID 1224880); also: top concentration of the series differs between compounds; nearly all actives have a fitted effect of over 45% in size
Procedure, shortened: (§1)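 600 cells/well were plated with the nonlytic NanoLuc/prosubstrate reagent, pre-incubated 5 h, then given 23 nL of compound in DMSO. Incubation at 37 C for 40 h, with luminescence from viable-cell-reduced substrate read repeatedly from 0 h.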

[2] = A CellTox Green Cytotoxicity Assay to monitor cytotoxicity in HEK293 cells - 32 hour (AID 1224881); also: nearly all actives have a fitted effect of over 40% in size; also: potency is read from the fitted curve at half-maximal effect
Procedure, shortened: (§2)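 HEK293 cells, 600/well, were preincubated 5 hours and then exposed to compounds at 37 C for up to 40 hours. A cell-impermeant cyanine dye staining dead-cell DNA was read by fluorescence at 0, 8, 16, 24, 32 and 40 h time points.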

[3] = A CellTox Green Cytotoxicity Assay to monitor cytotoxicity in HepG2 cells - 0 hour (AID 1224882); also: nearly all actives have a fitted effect of over 35% in size
Procedure, shortened: (§3)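 HepG2 cells, 600/well, preincubated 5 h with CellTox Green dye, then exposed to Tox21 compounds in DMSO at 37 C for up to 40 h. Dead-cell DNA fluorescence read at the indicated time point.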

[4] = A CellTox Green Cytotoxicity Assay to monitor cytotoxicity in HepG2 cells - 32 hour (AID 1224883); also: nearly all actives have a fitted effect of over 50% in size; also: potency is read from the fitted curve at half-maximal effect
Procedure, shortened: as §3

[5] = A CellTox Green Cytotoxicity Assay to monitor cytotoxicity in HEK293 cells - 8 hour (AID 1224884); also: nearly all actives have a fitted effect of over 35% in size
Procedure, shortened: as §2

[6] = qHTS RealTime-Glo MT Cell Viability Assay in HEK293 cells - 24 hour (AID 1224886); also: nearly all actives have a fitted effect of over 50% in size; also: potency is read from the fitted curve at half-maximal effect
Procedure, shortened: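 Luminescence generated by NanoLuc from substrate produced by living HEK293 cells served as the viability signal. Each value reflects the reading at its stated time point during continuous 40 h compound exposure at 37 C.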

[7] = qHTS RealTime-Glo MT Cell Viability Assay in HEK293 cells - 8 hour (AID 1224887); also: nearly all actives have a fitted effect of over 50% in size; also: potency is read from the fitted curve at half-maximal effect
Procedure, shortened: as §1

[8] = A CellTox Green Cytotoxicity Assay to monitor cytotoxicity in HEK293 cells - 16 hour (AID 1224888); also: nearly all actives have a fitted effect of over 35% in size
Procedure, shortened: as §2

[9] = A CellTox Green Cytotoxicity Assay to monitor cytotoxicity in HepG2 cells - 8 hour (AID 1224890); also: nearly all actives have a fitted effect of over 45% in size
Procedure, shortened: as §3

[10] = qHTS assay to identify small molecule antagonists of the estrogen receptor alpha (ER-alpha) signaling pathway using the BG1 cell line in the presence of 0.1 nM 17-beta-estradiol - cell viability counter screen (AID 1259241); also: nearly all actives have a fitted effect of over 40% in size
Procedure, shortened: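 CellTiter-Fluor read (30 min, 37C) on ER-alpha/ERE-luc VM7Luc4E2 cells; 22 hr compound treatment; agonist 0.1 nM E2 final; same-well multiplex.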

[11] = qHTS assay to identify small molecule antagonists of the androgen receptor (AR) signaling pathway using the MDA cell line in the presence of 0.5 nM R1881 - cell viability counter screen (AID 1259242); also: nearly all actives have a fitted effect of over 45% in size; also: potency is read from the fitted curve at half-maximal effect
Procedure, shortened: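 MDA-kb2 cells (MMTV-luciferase, AR/GR responsive) were treated with compounds plus 0.5 nM R1881 (final) for 16 hr at 37C, 0% CO2. Viability was then read in the same wells as live-cell protease fluorescence (CellTiter-Fluor, 30 min).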

[12] = qHTS assay to identify small molecule HDAC inhibitors - cell viability counter screen (AID 1259365); also: series mostly up to about 92 µM; nearly all actives have a fitted effect of over 50% in size
Procedure, shortened: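 To flag cytotoxic hits, 1,500 wild-type HCT-116 cells per well, plated the day before, receive test compounds for 2hr at 37 C before CellTiter-Glo reagent and a luminescence read.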

[13] = qHTS assay to identify small molecule agonists of the sonic hedgehog signaling (Shh) pathway - cell viability counter screen (AID 1259366); also: nearly all actives have a fitted effect of over 50% in size; also: potency is read from the fitted curve at half-maximal effect
Procedure, shortened: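 Fluorescence from CellTiter-Fluor reports live cells in this counter screen. NIH/3T3-derived Gli1-Luc reporter cells receive test compounds for 24hr at 37C; reagent goes in at 23hr.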

[14] = qHTS assay to identify small molecule antagonists of the sonic hedgehog signaling (Shh) pathway - cell viability counter screen (AID 1259367); also: nearly all actives have a fitted effect of over 55% in size; also: potency is read from the fitted curve at half-maximal effect
Procedure, shortened: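 Seed 3T3 Gli1-Luc cells at 2,000 per well; incubate 4 hr; add compound in DMSO, then conditioned medium; incubate at 37C with 5% CO2; add CellTiter-Fluor after 23 hr; read fluorescence 1 hr later.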

[15] = qHTS assay to identify small molecule agonists of the sonic hedgehog signaling (Shh) pathway (AID 1259368; calls by dose curve;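 also: NIH/3T3-derived 3T3Gli1-Luc cells carrying a stable Gli1-driven firefly luciferase reporter; series mostly up to about 92 µM; nearly all actives have a fitted effect of over 15% in size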)
Procedure, shortened: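 NIH/3T3-derived 3T3Gli1-Luc cells with stably integrated Gli1-driven firefly luciferase, 2,000 cells/well, compounds added after 4 hr. Incubated 24 hr at 37C, 5% CO2; luminescence read after 30 min with luciferase reagent at room temperature.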

[16] = qHTS assay to identify small molecule HDAC inhibitors (AID 1259364); also: nearly all actives have a fitted effect of over 45% in size; also: potency is read from the fitted curve at half-maximal effect
Procedure, shortened: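 Wild-type HCT-116 cells, plated overnight at 37 C, exposed to compounds 2 hr at 37 C; luminogenic HDAC-Glo substrate then added 30 min at room temperature. Luminescence reports relative endogenous class I/II HDAC activity.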

[17] = target: Estrogen receptor (Homo sapiens) (UniProt P03372); assay: qHTS assay to identify small molecule antagonists of the estrogen receptor alpha (ER-alpha) signaling pathway using the BG1 cell line in the presence of 0.1 nM 17-beta-estradiol (AID 1259244); also: nearly all actives have a fitted effect of over 50% in size; also: potency is read from the fitted curve at half-maximal effect
Procedure, shortened: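 VM7Luc4E2 cells (endogenous full-length ER-alpha, 4×ERE-luciferase), kept 5 days in phenol red-free, charcoal-stripped FBS medium; 4,000 cells/well. Compounds added with 0.1 nM (final) 17beta-estradiol, 22 hr at 37C; luminescence read with ONE-Glo after 30 min.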

[18] = qHTS RealTime-Glo MT Cell Viability Assay in HepG2 cells - 16 hour (AID 1224885); also: nearly all actives have a fitted effect of over 50% in size
Procedure, shortened: (§4)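 Tox21 10K library screened in qHTS format on HepG2 cells carrying RealTime-Glo reagents. Compounds were added after a 5 h preincubation, and the luminescent signal from continuous culture was measured repeatedly during 40 h treatment.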

[19] = qHTS RealTime-Glo MT Cell Viability Assay in HepG2 cells - 0 hour (AID 1224889); also: nearly all actives have a fitted effect of over 50% in size
Procedure, shortened: as §4

[20] = target: Androgen receptor (Homo sapiens) (UniProt P10275); assay: qHTS assay to identify small molecule antagonists of the androgen receptor (AR) signaling pathway using the MDA cell line in the presence of 0.5 nM R1881 (AID 1259243); also: nearly all actives have a fitted effect of over 50% in size; also: potency is read from the fitted curve at half-maximal effect
Procedure, shortened: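 MDA-kb2 cells (MMTV-luciferase, responsive to AR and GR) at 3,000/well, rested 5 h at 37C, 0% CO2, then given compounds plus 0.5 nM R1881 (final) for 16 hr. Luciferase read with ONE-Glo after 30 min at room temperature.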

Measured: Potency

Chain of Androgen receptor (Homo sapiens) (P10275 whole entry, looked up): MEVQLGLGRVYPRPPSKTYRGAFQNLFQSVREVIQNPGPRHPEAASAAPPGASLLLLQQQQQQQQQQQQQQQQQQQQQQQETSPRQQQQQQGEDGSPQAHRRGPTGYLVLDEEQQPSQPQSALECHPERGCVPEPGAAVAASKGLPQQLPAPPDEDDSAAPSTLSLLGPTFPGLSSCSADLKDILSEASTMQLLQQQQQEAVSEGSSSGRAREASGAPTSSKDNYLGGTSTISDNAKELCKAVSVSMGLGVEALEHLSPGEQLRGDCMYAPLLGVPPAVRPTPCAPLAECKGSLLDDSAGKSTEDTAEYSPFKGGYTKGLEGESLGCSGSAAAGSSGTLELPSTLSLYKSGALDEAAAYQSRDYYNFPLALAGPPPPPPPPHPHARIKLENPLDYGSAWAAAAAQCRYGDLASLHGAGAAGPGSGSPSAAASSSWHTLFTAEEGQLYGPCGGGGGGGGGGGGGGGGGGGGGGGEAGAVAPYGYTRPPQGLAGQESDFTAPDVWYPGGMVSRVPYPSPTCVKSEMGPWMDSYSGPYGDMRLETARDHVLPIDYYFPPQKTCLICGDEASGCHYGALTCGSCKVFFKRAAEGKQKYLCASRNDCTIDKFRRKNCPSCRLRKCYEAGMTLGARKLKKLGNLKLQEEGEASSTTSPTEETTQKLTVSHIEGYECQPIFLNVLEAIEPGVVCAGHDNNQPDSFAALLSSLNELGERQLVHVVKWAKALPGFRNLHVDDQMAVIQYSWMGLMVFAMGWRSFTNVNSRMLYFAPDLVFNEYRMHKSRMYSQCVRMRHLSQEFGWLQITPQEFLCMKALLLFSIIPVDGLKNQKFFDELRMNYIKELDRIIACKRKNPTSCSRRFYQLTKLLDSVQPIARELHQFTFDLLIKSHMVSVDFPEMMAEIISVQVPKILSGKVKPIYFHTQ
Chain of Estrogen receptor (Homo sapiens) (P03372 whole entry, looked up): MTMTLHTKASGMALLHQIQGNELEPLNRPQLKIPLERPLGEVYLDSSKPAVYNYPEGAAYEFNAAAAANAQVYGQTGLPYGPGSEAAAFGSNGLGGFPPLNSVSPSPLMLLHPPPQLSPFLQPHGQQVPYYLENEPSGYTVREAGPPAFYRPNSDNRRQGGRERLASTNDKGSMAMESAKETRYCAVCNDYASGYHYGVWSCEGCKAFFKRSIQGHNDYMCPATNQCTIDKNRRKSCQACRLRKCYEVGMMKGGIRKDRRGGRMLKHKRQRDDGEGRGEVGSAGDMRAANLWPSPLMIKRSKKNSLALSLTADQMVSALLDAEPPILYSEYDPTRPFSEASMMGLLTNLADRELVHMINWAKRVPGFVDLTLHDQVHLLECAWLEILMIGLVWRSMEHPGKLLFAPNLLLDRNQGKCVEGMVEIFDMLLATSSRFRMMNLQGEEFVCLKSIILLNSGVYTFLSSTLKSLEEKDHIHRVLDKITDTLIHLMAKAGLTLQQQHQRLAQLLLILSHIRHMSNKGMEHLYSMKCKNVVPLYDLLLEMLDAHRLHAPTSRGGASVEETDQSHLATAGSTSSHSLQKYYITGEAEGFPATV

C1=Cc2cccc3cccc1c23
active: [2] 49 µM
not listed: [16] | [17] | [18] | [19] | [20]
inactive: all other assays above

C=CCc1ccc2c(c1)OCO2
not listed: [8] | [17] | [18] | [19] | [20]
inactive: all other assays above

C#CCOS(=O)OC1CCCCC1Oc1ccc(C(C)(C)C)cc1 (stereo unspecified)
active: [6] 15.5 µM and 19.5 µM | [7] 17.4 µM | [11] 6.11 µM | [17] 8.64 µM and 15.4 µM | [13] 24.4 µM and 54.5 µM | [14] 21.7 µM and 27.3 µM
not listed: [16] | [18] | [19] | [20]
inactive: all other assays above

CN(C)c1ccc(C(=O)c2ccc(N(C)C)cc2)cc1
inactive and 21.7 µM (active): [14]
inactive and 48.6 µM (active): [16]
active: [4] 12.2 µM
not listed: [6] | [17] | [19] | [20]
inactive: all other assays above

CCOc1cc(C=O)ccc1O
not listed: [4] | [17] | [20]
inactive: all other assays above

Clc1nc(Cl)nc(Cl)n1
not listed: [18] | [20]
inactive: all other assays above

CCCCN(CC)c1c([N+](=O)[O-])cc(C(F)(F)F)cc1[N+](=O)[O-]
active: [7] 17.7 µM
not listed: [16] | [17] | [18] | [20]
inactive: all other assays above

Nc1ccncc1
not listed: [8] | [18]
inactive: all other assays above

CNC(=O)Oc1cccc2c1OC(C)(C)O2
not listed: [8] | [18] | [19] | [20]
inactive: all other assays above

CCOCN(C(=O)CCl)c1c(C)cccc1CC
active: [17] 45.9 µM and 48.6 µM | [13] 57.7 µM and 30.6 µM | [14] 54.5 µM
not listed: [8] | [16] | [18] | [20]
inactive: all other assays above

N#CC(Br)Br
not listed: [4] | [16] | [20]
inactive: all other assays above

CC(C)(OOC(C)(C)c1ccccc1)c1ccccc1
active: [2] 24.2 µM and 49 µM | [20] 24 µM
not listed: [8] | [17] | [18] | [19]
inactive: all other assays above

Cc1cc(C)cc(C)c1
not listed: [8] | [16] | [17] | [18] | [20]
inactive: all other assays above
